Measurements from PubChem BioAssay.
The source made the active and inactive calls.

Legend:
[1] = test system: Human papillomavirus type 1a protein E7 (residues 44-93); assay: small molecules binding HPV E7 44-93 – biochemical, small-molecule microarray, residues 44-93, 635 nm fluorescence, primary screen (AID 1108); details: fluorescence 635 nm, higher = more signal;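 further: E7 fragment applied at 1 µg/mL in TBST for 1 h at 4 C; score combines spot fluorescence with its signal to noise ratio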
[2] = hepatitis C replication reporter changes, two-sided – Huh7 cells, luciferase reporter, HCV replication inhibitor project, primary screen (AID 1109); details: Huh7 HCV replicon luciferase reporter, 48 h; higher = more signal;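 further: huh7 hepatoma cells harbouring a luciferase neomycin HCV replicon reporter; luciferase luminescence as measure of HCV replicon replication; test concentration not given here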
[3] = target: Left-right determination factor 2 (Homo sapiens) (UniProt O00292); assay: small molecules binding LEFTY2 protein – biochemical, small-molecule microarray, 635 nm fluorescence scan, primary screen (AID 1110); details: higher = more signal
[4] = target: Calmodulin-1 (Homo sapiens) (UniProt P0DP23); assay: small molecules binding calmodulin-1 with EGTA – biochemical, small-molecule microarray, Cy5-labelled CALM1, profiling panel (AID 1111); details: Cy5-CALM1 binding fluorescence, higher = more signal;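 further: labelled calmodulin applied in Tris saline Tween buffer holding calcium plus EGTA and DTT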
[5] = target: Calmodulin-1 (Homo sapiens) (UniProt P0DP23); assay: small molecules binding Ca-loaded calmodulin-1 – biochemical, small-molecule microarray, Cy5-labelled CALM1, plus calcium, artefact control for SMM control-protein annotation, profiling panel (AID 1112); details: Cy5-CALM1 binding fluorescence, higher = more signal;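 further: score merges spot fluorescence with signal to noise from triplicate slides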
[6] = probe aWnt5a binding to arrayed compounds – biochemical, biotinylated probe, 635/667 nm fluorescence, primary screen (AID 1113); details: small-molecule microarray, higher = more signal;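 further: score merges 667 nm fluorescence intensity with signal-to-noise per printed feature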
[7] = probe aShh binding to arrayed compounds – biochemical, biotinylated probe, 635/667 nm fluorescence, primary screen (AID 1114); details: small-molecule microarray, higher = more signal;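 further: probe is biotin-labelled aShh protein from a stem cell growth factor screen; measures binding of labelled protein to compounds printed on the slide; score merges feature fluorescence at 667 nm with signal-to-noise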
[8] = probe aNog binding to arrayed compounds – biochemical, biotinylated probe, 635/667 nm fluorescence, primary screen (AID 1115); details: small-molecule microarray, higher = more signal;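 further: probe is biotinylated aNog protein used at 0.15 µg/mL for 1 h at 4 C; z-score combines 667 nm fluorescence of each spot with its signal to noise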
[9] = target: Torsin-1A-interacting protein 1 (Homo sapiens) (UniProt Q5JTV8); assay: compound microarray binding of lysate hLAP1 – cell lysate, small-molecule microarray, COS7 lysate, 635/667 nm fluorescence, primary screen (AID 1116); details: 635 nm fluorescence, higher = more signal
[10] = target: Alpha-bungarotoxin (Bungarus multicinctus) (UniProt P60615); assay: compounds binding labelled alpha-BTX control protein – biochemical, small-molecule microarray, Alexa647 label, 635/667 nm fluorescence, artefact control for SMM control protein annotation, profiling panel (AID 1117); details: alpha-BTX-A647 binding fluorescence, higher = more signal
Albumin (Bos taurus) = Albumin (Bos taurus) (UniProt P02769); assay: compounds binding labelled BSA control protein – biochemical, small-molecule microarray, Alexa647 label, 635/667 nm fluorescence, artefact control for SMM control protein annotation, profiling panel (AID 1118); details: BSA-A647 binding, fluorescence 635 nm, higher = more signal;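 further: score merges 667 nm emission intensity and signal-to-noise per printed compound spot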
[11] = probe aXIP binding to arrayed compounds – biochemical, NeuroSMM set, 635/667 nm fluorescence, primary screen (AID 1119); details: small-molecule microarray, higher = more signal, called active from +8 up or from −8 down;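 further: probe is the protein aXip251-270 applied at 1 µg/mL to compound-printed slides; binding of probe to printed compounds measured as 667 nm fluorescence plus signal to noise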
[12] = probe aNOTCH3 binding on compound microarray – biochemical, small-molecule microarray, 635/667 nm fluorescence, primary screen (AID 1120); details: higher = more signal;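 further: probe is a biotin-tagged antibody raised against NOTCH3 rather than NOTCH3 protein; score merges spot fluorescence near 667 nm with spot signal to noise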
[13] = probe aNOTCH2 binding on compound microarray – biochemical, small-molecule microarray, 635/667 nm fluorescence, primary screen (AID 1121); details: higher = more signal;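 further: score merges feature fluorescence read at 667 nm with its signal to noise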
[14] = target: Carbonic anhydrase 2 (Homo sapiens) (UniProt P00918); assay: compounds binding carbonic anhydrase 2 – biochemical, small-molecule microarray, Alexa647-labelled CAII, profiling panel (AID 1122); details: CAII-A647 binding fluorescence, higher = more signal
[15] = COS7 lysate on small-molecule microarray, probe aHis, 635 nm (AID 1123); details: COS7 cell lysate, fluorescence, higher = more signal;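 further: z-score combines 667nm fluorescence intensity with signal-to-noise per printed compound spot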
[16] = probe aLAP1 signal on lysate-treated microarray – cell lysate, small-molecule microarray, COS7 lysate, primary screen (AID 1124); details: probe aLAP1, fluorescence, higher = more signal;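 further: lysate comes from COS7 cells expressing LAP1 and is applied at 0.3 µg/mL; score merges spot fluorescence near 667 nm with signal-to-noise over triplicate slides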
Sam68 (KHDRBS1) = assay: compounds binding KHDRBS1 protein – biochemical, small-molecule microarray, 635 nm fluorescence, primary screen (AID 1125); details: higher = more signal;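 further: score merges 667 nm channel intensity with signal to noise over triplicate slides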
[17] = test system: Chordin-like protein 2 (CHRDL2); assay: compounds binding chordin-like 2 – biochemical, small-molecule microarray, 635 nm fluorescence, primary screen (AID 1126); details: fluorescence 635 nm, higher = more signal;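 further: printed compound slides probed with Chrdl2 protein at 4 µg/mL for 1 h at 4 C; score merges 667 nm emission intensity with signal to noise over three replicate slides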
[18] = target: Concanavalin-A (Canavalia ensiformis) (UniProt P02866); assay: compounds binding concanavalin A lectin – biochemical, small-molecule microarray, Alexa647 label, 635 nm, artefact control for SMM control protein annotation, primary screen (AID 1127); details: ConA-A647 binding fluorescence, higher = more signal;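 further: z combines 667 nm emission intensity with signal-to-noise across three replicate slides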
Concanavalin-A (Canavalia ensiformis), sequence (P02866 whole entry, looked up): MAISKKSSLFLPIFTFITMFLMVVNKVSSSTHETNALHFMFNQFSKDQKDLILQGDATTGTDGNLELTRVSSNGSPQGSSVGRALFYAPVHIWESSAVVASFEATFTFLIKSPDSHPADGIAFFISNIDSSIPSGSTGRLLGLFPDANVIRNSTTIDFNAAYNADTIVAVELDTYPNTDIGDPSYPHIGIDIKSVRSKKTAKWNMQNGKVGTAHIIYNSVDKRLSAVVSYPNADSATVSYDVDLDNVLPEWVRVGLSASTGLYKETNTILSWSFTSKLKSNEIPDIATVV

Albumin (Bos taurus), sequence (P02769 whole entry, looked up): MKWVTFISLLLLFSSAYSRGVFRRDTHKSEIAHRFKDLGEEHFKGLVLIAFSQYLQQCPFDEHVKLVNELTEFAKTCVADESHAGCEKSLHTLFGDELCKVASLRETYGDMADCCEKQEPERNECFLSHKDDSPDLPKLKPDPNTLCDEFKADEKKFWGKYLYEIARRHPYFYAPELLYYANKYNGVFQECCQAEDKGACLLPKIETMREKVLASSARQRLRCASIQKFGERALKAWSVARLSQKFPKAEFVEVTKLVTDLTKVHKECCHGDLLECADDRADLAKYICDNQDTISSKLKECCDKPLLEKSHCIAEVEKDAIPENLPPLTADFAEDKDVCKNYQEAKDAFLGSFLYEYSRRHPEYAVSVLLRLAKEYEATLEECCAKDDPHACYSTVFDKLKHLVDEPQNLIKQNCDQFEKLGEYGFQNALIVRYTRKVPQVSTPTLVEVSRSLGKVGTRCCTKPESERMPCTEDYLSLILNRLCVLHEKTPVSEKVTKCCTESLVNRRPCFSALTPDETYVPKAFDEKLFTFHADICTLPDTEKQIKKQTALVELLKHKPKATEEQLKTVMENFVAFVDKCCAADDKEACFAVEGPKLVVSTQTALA
Left-right determination factor 2 (Homo sapiens), sequence (O00292 whole entry, looked up): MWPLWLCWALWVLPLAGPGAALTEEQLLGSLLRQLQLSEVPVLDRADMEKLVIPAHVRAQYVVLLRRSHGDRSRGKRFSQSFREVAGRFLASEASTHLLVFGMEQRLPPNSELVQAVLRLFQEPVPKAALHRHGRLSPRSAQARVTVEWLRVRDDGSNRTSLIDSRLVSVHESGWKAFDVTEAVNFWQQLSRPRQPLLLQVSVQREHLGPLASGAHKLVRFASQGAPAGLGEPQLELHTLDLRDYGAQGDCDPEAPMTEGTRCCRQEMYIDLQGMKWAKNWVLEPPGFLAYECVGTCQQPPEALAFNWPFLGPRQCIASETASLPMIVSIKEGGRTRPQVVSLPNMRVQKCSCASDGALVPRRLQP
Alpha-bungarotoxin (Bungarus multicinctus), sequence (P60615 whole entry, looked up): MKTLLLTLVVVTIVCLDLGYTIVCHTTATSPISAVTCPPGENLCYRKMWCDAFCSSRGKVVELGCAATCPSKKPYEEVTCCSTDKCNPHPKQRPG
Torsin-1A-interacting protein 1 (Homo sapiens), sequence (Q5JTV8 whole entry, looked up): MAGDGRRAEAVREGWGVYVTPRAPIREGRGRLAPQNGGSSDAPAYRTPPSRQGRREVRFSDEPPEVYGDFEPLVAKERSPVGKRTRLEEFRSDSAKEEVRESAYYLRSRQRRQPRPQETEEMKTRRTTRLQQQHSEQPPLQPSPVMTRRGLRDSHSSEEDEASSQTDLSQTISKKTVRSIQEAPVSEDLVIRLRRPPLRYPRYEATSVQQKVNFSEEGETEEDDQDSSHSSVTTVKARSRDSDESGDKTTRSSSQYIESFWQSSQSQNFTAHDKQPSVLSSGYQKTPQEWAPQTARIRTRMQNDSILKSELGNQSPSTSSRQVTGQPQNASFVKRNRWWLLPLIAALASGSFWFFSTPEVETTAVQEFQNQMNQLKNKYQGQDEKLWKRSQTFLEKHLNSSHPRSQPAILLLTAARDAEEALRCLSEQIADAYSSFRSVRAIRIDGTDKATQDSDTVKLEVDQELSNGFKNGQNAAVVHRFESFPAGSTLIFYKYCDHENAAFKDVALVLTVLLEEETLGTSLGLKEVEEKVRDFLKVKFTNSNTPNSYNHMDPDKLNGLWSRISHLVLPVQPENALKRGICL

Row | SMILES | composite z-score [1] | z-score [2] | composite z-score [3] | composite z-score [4] | composite z-score [5] | composite z-score [6] | composite z-score [7] | composite z-score [8] | composite z-score [9] | composite z-score [10] | composite z-score (Albumin (Bos taurus)) | composite Z-score [11] | composite z-score [12] | composite z-score [13] | composite z-score [14] | composite z-score [15] | composite z-score [16] | composite z-score (Sam68 (KHDRBS1)) | composite z-score [17] | composite z-score [18]
1 | CO[C@H]1COC(=O)CCC[C@H](C)[C@@H](OC)COC(=O)CC=C[C@@H]1C | -0.431 | -1.63 | 0.966 | -0.946 | -1.1 | -0.191 | -0.0248 | -0.267 | 0.387 | 0.0355 | -0.553 | 0.168 (inactive) | -0.136 | -0.0766 | -0.298 | -0.378 | -0.0711 | 0.113 | 0.896 | -0.427
2 | CC(CCC(=O)OC[C@H]1O[C@H](C#Cc2ccccc2)C=C[C@@H]1Oc1ccc(C)cc1)=NOC[C@@H](C)[C@H](OCc1ccccc1)C(C)C | -1.89 | -0.982 | -0.502 | -1.24 | -0.336 | -0.0573 | -0.899 | -0.902 | -0.746 | -0.79 | -0.607 | 0.35 (inactive) | -0.325 | -0.226 | -0.0949 | 1.47 | -0.427 | -1.2 | -0.606 | -1.14
3 | CCOC(=O)[C@H](CC(C)C)NC(=O)CCC1CC(OC(=O)NCc2ccc3c(c2)OCO3)CC2(CCCC(COC(=O)NCc3ccccc3)O2)O1 (stereo not given in full) | 1.37 | -0.0695 | 0.355 | 0.562 | -0.158 | 0.0799 | -0.153 | -0.074 | 0.137 | 0.461 | 0.646 | 1.09 (inactive) | -0.226 | -0.146 | 0.198 | 1.25 | -0.118 | 1.19 | 0.161 | 1.01
4 | CCCNC(=O)OC[C@H]1O[C@H](CCON=C2c3cc(OC)ccc3O[C@H](c3cccc(OC)c3)[C@H]2O)C=C[C@@H]1Oc1ccc(OC)cc1 | 0.523 | -3.02 | 0.322 | 0.571 | 0.0967 | -0.187 | -0.0035 | -0.239 | 1.28 | 1.2 | 0.491 | 3.22 (inactive) | 0.219 | 0.0889 | 0.137 | 1.24 | 0.812 | 0.956 | 0.366 | 0.493
5 | CCOC(=O)CCN1C(=O)[C@H]2[C@H]3[C@H](O)[C@H](O)CC(=NOCC=C(C)CCC=C(C)C)[C@H]3CC[C@H]2C1=O | -0.11 | -0.409 | 0.199 | -0.38 | -0.488 | -0.103 | -0.221 | -0.1 | -0.393 | 0.271 | -0.269 | -0.113 (inactive) | 0.179 | -0.167 | -0.276 | -0.405 | -0.192 | 0.458 | -0.178 | 0.116
6 | COC(=O)C1=C(C)N(Cc2ccccc2)C2=C3C(=O)OCC[C@@H]3[C@@](O)(C(=O)OC)C(=O)N2[C@@H]1c1ccccc1 | -0.0816 | 0.935 | 0.528 | -0.0583 | -0.689 | -0.13 | 0.0278 | -0.189 | -0.207 | 0.415 | -0.0298 | -0.135 (inactive) | 0.0182 | -0.14 | -0.085 | 0.132 | -0.186 | -0.0394 | 0.487 | 0.325
7 | O=C1[C@H]2[C@H]3[C@H](O)[C@H](O)CC(=NOCc4ccccc4)[C@H]3CC[C@H]2C(=O)N1C1CCCCC1 | 0.656 | 0.409 | 0.531 | 0.55 | 0.158 | -0.0572 | 0.0754 | 0.165 | -0.106 | 1.01 | 0.487 | 0.447 (inactive) | -0.0744 | -0.14 | 0.505 | 0.596 | -0.438 | 0.734 | 0.318 | 0.921
8 | O=C(NN=C1C[C@@H](O)[C@@H](O)[C@@H]2[C@@H]3C(=O)N(c4ccc(F)cc4F)C(=O)[C@@H]3CC[C@H]12)OCc1ccccc1 | 1.35 | -0.642 | 0.446 | 0.463 | -0.235 | -0.12 | -0.0192 | -0.406 | 0.747 | 0.555 | 0.87 | -0.525 (inactive) | 0.11 | -0.0958 | 0.477 | 0.98 | -0.27 | 0.959 | 0.161 | 0.411
9 | COC(=O)CC=C1c2ccccc2[C@H](OC)[C@H]1C | -0.887 | -0.154 | 0.398 | -0.452 | -0.746 | -0.0981 | -0.138 | -0.172 | -0.035 | -0.545 | -0.8 | 0.272 (inactive) | 0.0026 | -0.0614 | -0.36 | -0.316 | -0.441 | -0.742 | 0.523 | -0.334
10 | CCOC(=O)[C@H](CC(C)C)NC(=O)CCC1CC(OC(=O)NCc2ccc3c(c2)OCO3)CC2(CCCC(COC(=O)NCCc3ccc(Cl)cc3)O2)O1 (stereo not given in full) | 0.838 | 0.225 | 0.582 | -0.131 | -0.572 | -0.0556 | -0.283 | -0.363 | 0.426 | 0.983 | 0.619 | -0.232 (inactive) | 0.0116 | -0.159 | 0.232 | 0.817 | 0.127 | 1.11 | 0.359 | -0.0326
11 | CCN1C(=O)[C@H]2[C@H]3[C@H](O)[C@H](O)CC(=NO[C@@H]4O[C@H](COC(C)=O)[C@@H](OC(C)=O)[C@H](OC(C)=O)[C@H]4OC(C)=O)[C@@H]3CC[C@H]2C1=O | 0.519 | -0.835 | 0.671 | -0.41 | -0.564 | 0.0151 | 0.126 | 0.166 | 0.256 | 0.721 | 0.646 | 0.581 (inactive) | 0.0479 | -0.044 | -0.0179 | 0.415 | 0.781 | 1.22 | 0.58 | -0.441
12 | O=C1C[C@@H](O)[C@@H](O)[C@@H]2[C@@H]3C(=O)N(Cc4ccccc4)C(=O)[C@@H]3CC[C@H]12 | -0.234 | -0.0156 | 0.804 | 0.0302 | -0.344 | -0.0869 | -0.138 | 0.0369 | 0.432 | 0.848 | -0.0028 | -0.082 (inactive) | 0.111 | -0.107 | 0.213 | -0.0842 | 0.23 | 0.184 | 0.415 | 0.941
13 | COC(=O)CC=C[C@@H](C)[C@@H](C=NOC[C@@H](O)COCc1ccco1)NS(=O)(=O)c1ccc(C)cc1 | -1.24 | -0.42 | 1.04 | -2.79 | -2.64 | -0.166 | -0.162 | -0.252 | -0.435 | -0.672 | -1.17 | -0.553 (inactive) | -0.169 | -0.0854 | -0.485 | -1.36 | -0.504 | -0.866 | 1.52 | -2.76
14 | O=C1C2=CC[C@H]3C(=O)N(c4ccc(F)cc4F)C(=O)[C@H]3[C@H]2[C@H](O)[C@@H]2O[C@H]12 | 0.356 | -0.155 | 0.662 | -0.232 | -0.773 | -0.206 | -0.352 | -0.553 | 0.335 | 0.455 | 0.0384 | -0.778 (inactive) | -0.165 | -0.118 | -0.0649 | -0.293 | 0.0054 | 0.339 | 0.783 | 0.469
